The source of these data is PubChem BioAssay (NCI).

Test systems include NCI-H226 lung; NCI-H322M lung; HOP-62 NSCLC; NCI-H460 lung; HOP-92 NSCLC; NCI-H522 lung; A549/ATCC NSCLC; 786-0 renal; COLO 205 colon; DU-145 prostate; K-562 leukemia; MALME-3M melanoma; MDA-MB-231 breast; RXF 393 renal; SF-268 CNS; SF-295 CNS; SF-539 CNS; UACC-257 melanoma; M14 melanoma.
Common to all, as to assay: NCI-60 one-dose screen, 48 h (100 = growth as untreated, 0 = no growth, -100 = all killed)
Common to all, as to settings: 10 µM unless noted

This is part of a sample that, as a whole, favours compounds with a hit. Of some 83,000 tested, about 20% had one in any assay.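 Testing used 96-well plates and a 48-hour single-concentration exposure. Example: -40 means 40% of the starting cells died.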 Unmarked numbers belong to inactive results. Calls of active or inactive are those of the source. Rule for the calls: active = growth percent below 10; inactive = the rest.

On to `COc1cc2cc(Oc3ccc(NC(=O)Nc4ccc(Cl)c(C(F)(F)F)c4)cc3)c(C)nc2cc1OCCN1CCOCC1`, for which the growth in the assay with NCI-H226 lung is 34.9%; with NCI-H322M lung it was 61.1%; with HOP-62 NSCLC it was 27.6%; in the assay with NCI-H460 lung it was 8.67% (active); in the assay with HOP-92 NSCLC, 20.5%; with NCI-H522 lung, 20.7%. The growth with A549/ATCC NSCLC is 12.7%; with 786-0 renal, 29.2%; with COLO 205 colon it was -28.3% (active); with DU-145 prostate it was 25.2%; in the assay with K-562 leukemia, 9.9% (active); in the assay on MALME-3M melanoma, 37.7%. Also, the growth in the assay on MDA-MB-231 breast is 38.4%; with RXF 393 renal, 43.7%; in the assay on SF-268 CNS, 32.2%; in the assay with SF-295 CNS, 0.751% (active); in the assay with SF-539 CNS, 41.7%; with UACC-257 melanoma it was 14.1%. Also, the growth with M14 melanoma was 19.2%.
Take `CCCCCCNC(=O)Oc1ccc(/C(=C(\C)c2ccc(Cl)cc2)c2ccc(OCCCN(C)C)cc2)cc1`: the growth in the assay with NCI-H226 lung is 110%; in the assay on NCI-H322M lung, 81.7%; with HOP-62 NSCLC, 97%; in the assay with NCI-H460 lung it was 32.7%; with HOP-92 NSCLC it was 58.6%; with NCI-H522 lung it was 83.7%. Further, the growth was 63.5% in the assay on A549/ATCC NSCLC; 56.8% in the assay with 786-0 renal; 23.8% in the assay on COLO 205 colon; 84.9% with DU-145 prostate; -28.4% (active) with K-562 leukemia; 68.6% in the assay on MALME-3M melanoma. The growth in the assay on MDA-MB-231 breast was 79.2%; in the assay on RXF 393 renal, 80.1%; in the assay on SF-268 CNS, 77%; in the assay with SF-295 CNS, 97.5%; in the assay with SF-539 CNS, 87.9%; with UACC-257 melanoma it was 60%.
`NC(=O)Nc1ccc2ncnc(Nc3ccc(Cl)cc3)c2c1`: the growth in the assay with NCI-H226 lung was 99.8%; with NCI-H322M lung, 18%; in the assay on HOP-62 NSCLC it was 86.2%; with NCI-H460 lung it was 87.9%; with HOP-92 NSCLC it was 74.2%; in the assay with NCI-H522 lung, 66.2%. Besides, the growth in the assay on A549/ATCC NSCLC was 72.5%; in the assay with 786-0 renal, 85.9%; with COLO 205 colon, 101%; in the assay on DU-145 prostate, 52%; in the assay on K-562 leukemia it was 71.4%; in the assay on MALME-3M melanoma, 117%. For the same compound, the growth with MDA-MB-231 breast was 89.3%; with RXF 393 renal, 93.7%; in the assay on SF-268 CNS, 79.7%; in the assay on SF-295 CNS, 90.7%; in the assay on SF-539 CNS, 95.7%; with UACC-257 melanoma, 100%. Besides, the growth with M14 melanoma was 107%.
Consider `N#CC1=C(N)Oc2c(sc3c(Br)cccc23)C1c1ccc([N+](=O)[O-])cc1` (configuration not stated), for which the growth in the assay with NCI-H226 lung is 58.9%; with NCI-H322M lung, 40.6%; in the assay with HOP-62 NSCLC it was 26.6%; in the assay on NCI-H460 lung it was -7.51% (active); with HOP-92 NSCLC, -7.19% (active); in the assay with NCI-H522 lung, -6.47% (active). The growth with A549/ATCC NSCLC is 24.7%; in the assay with 786-0 renal, 10.2%; in the assay on COLO 205 colon, -49.7% (active); with DU-145 prostate it was 8.77% (active); in the assay on K-562 leukemia, 7.66% (active); in the assay on MALME-3M melanoma it was 93.2%. Also, the growth with RXF 393 renal is 17.6%; in the assay with SF-268 CNS it was 13.5%; with SF-295 CNS it was -5.7% (active); in the assay with SF-539 CNS it was -18% (active); in the assay on UACC-257 melanoma it was 87.1%; in the assay on M14 melanoma, 3.87% (active).
As for `O=C(S)CNC(=O)c1ccccc1`, the growth in the assay on NCI-H226 lung is 101%; in the assay on NCI-H322M lung, 95.1%; in the assay on HOP-62 NSCLC, 92.7%; in the assay on HOP-92 NSCLC, 74.7%; in the assay on NCI-H522 lung, 86.4%; in the assay on A549/ATCC NSCLC, 99.8%. The growth in the assay with 786-0 renal was 98.1%; with COLO 205 colon, 107%; with DU-145 prostate it was 98.8%; in the assay on K-562 leukemia it was 95.1%; in the assay on MALME-3M melanoma, 84.2%; in the assay with MDA-MB-231 breast it was 97.6%. Moreover, the growth with RXF 393 renal was 92.7%; in the assay with SF-268 CNS, 86.5%; in the assay with SF-295 CNS it was 111%; with SF-539 CNS, 93.4%; in the assay on UACC-257 melanoma, 98%; in the assay with M14 melanoma, 95.9%.
In the case of `COc1cc(CNS(=O)(=O)c2ccc(C)cc2)ccc1OCc1cn(-c2ccccc2)nn1`, the growth with NCI-H226 lung is 81.5%; in the assay with HOP-62 NSCLC, 97%; with HOP-92 NSCLC, 68.4%; in the assay with NCI-H522 lung it was 76.5%; in the assay on A549/ATCC NSCLC, 90.7%; in the assay with 786-0 renal, 95.2%. The growth is 108% with COLO 205 colon; 103% in the assay with DU-145 prostate; 73.4% with K-562 leukemia; 99.7% in the assay with MALME-3M melanoma; 95.4% in the assay on MDA-MB-231 breast; 99.9% in the assay on RXF 393 renal. For the same compound, the growth in the assay with SF-268 CNS was 98.2%; in the assay with SF-295 CNS it was 93.5%; in the assay on SF-539 CNS, 94.6%; with UACC-257 melanoma, 82.3%; with M14 melanoma it was 99.2%.
Take `CC(C)n1cnc2c(Nc3cccc(Cl)c3)nc(N[C@H]3CCCC[C@@H]3N)nc21`: the growth in the assay on NCI-H226 lung was 68.6%; in the assay on NCI-H322M lung, 66.4%; in the assay with HOP-62 NSCLC, 42.8%; with NCI-H460 lung, 45.7%; in the assay with HOP-92 NSCLC, 26.8%; with NCI-H522 lung it was 38.7%. In addition, the growth was 55.7% in the assay on A549/ATCC NSCLC; 45.7% in the assay on 786-0 renal; 26.4% with COLO 205 colon; 49.7% with DU-145 prostate; 35.5% in the assay with K-562 leukemia; 45.5% with MALME-3M melanoma. The growth was 32.6% in the assay on MDA-MB-231 breast; 53.2% in the assay with RXF 393 renal; 46.5% in the assay with SF-268 CNS; 76.3% with SF-295 CNS; 71.3% with SF-539 CNS; 64.1% in the assay on UACC-257 melanoma. In addition, the growth in the assay on M14 melanoma was 40.9%.
Take `CCN1C(=O)N(CC)C2Nn3c(s/c(=C\c4ccc([N+](=O)[O-])cc4)c3=O)=NC21` (configuration not stated): the growth was 80.1% in the assay on NCI-H226 lung; 89.7% in the assay on NCI-H322M lung; 96.2% in the assay on HOP-62 NSCLC; 98.3% in the assay on NCI-H460 lung; 84.1% in the assay on HOP-92 NSCLC; 9.71% (active) with NCI-H522 lung. Besides, the growth in the assay on A549/ATCC NSCLC was 82.4%; in the assay with 786-0 renal, 85.1%; in the assay on COLO 205 colon, 35.5%; in the assay with DU-145 prostate it was 91.8%; in the assay on K-562 leukemia, 29.4%; in the assay with MALME-3M melanoma, 70.3%. Besides, the growth was 47.8% in the assay with MDA-MB-231 breast; 103% with RXF 393 renal; 90% in the assay on SF-268 CNS; 93.9% with SF-295 CNS; 94.3% in the assay on SF-539 CNS; 43.4% in the assay with UACC-257 melanoma. Further, the growth with M14 melanoma was 48%.
`CN1C(=C2C(=O)OC(C)(C)OC2=O)CCC1C(=O)NCc1ccc(Cl)cc1Cl` (configuration not stated): the growth in the assay with NCI-H226 lung was 79.1%; in the assay on NCI-H322M lung, 107%; in the assay with HOP-62 NSCLC, 85.4%; with NCI-H460 lung, 100%; in the assay on HOP-92 NSCLC it was 85.3%; in the assay with NCI-H522 lung, 54.2%. For the same compound, the growth was 79.5% in the assay on A549/ATCC NSCLC; 103% with 786-0 renal; 103% in the assay with COLO 205 colon; 107% with DU-145 prostate; 97.5% with K-562 leukemia; 102% in the assay with MALME-3M melanoma. Further, the growth in the assay on MDA-MB-231 breast was 99.5%; in the assay with RXF 393 renal, 108%; in the assay with SF-268 CNS it was 101%; with SF-295 CNS, 96.4%; with SF-539 CNS, 96%; in the assay with UACC-257 melanoma, 87%. Besides, in the assay with M14 melanoma, the growth was 98.2%.
`COc1cccc(-c2nn(-c3ccccc3)cc2-c2ccnc(N3CCOCC3)c2)c1`: the growth with NCI-H226 lung is 93.9%; in the assay with NCI-H322M lung, 98.7%; in the assay with HOP-62 NSCLC it was 96.2%; in the assay on NCI-H460 lung it was 91.3%; in the assay with HOP-92 NSCLC, 66.3%; in the assay on NCI-H522 lung it was 71.4%. Also, the growth in the assay with A549/ATCC NSCLC was 86.8%; with 786-0 renal it was 99%; with COLO 205 colon, 98.5%; in the assay with DU-145 prostate, 99.5%; with K-562 leukemia, 73.6%; in the assay with MALME-3M melanoma, 90.7%. Also, the growth is 85.1% in the assay with MDA-MB-231 breast; 97.8% in the assay with RXF 393 renal; 88.8% in the assay on SF-268 CNS; 82.8% with SF-295 CNS; 97.9% in the assay with SF-539 CNS; 111% in the assay with UACC-257 melanoma. Moreover, the growth in the assay with M14 melanoma is 100%.
Regarding `c1cc(NCCc2ccncc2)nc(-n2cnc3ccccc32)c1`, the growth in the assay with NCI-H226 lung was 76.6%; in the assay with NCI-H322M lung, 81.4%; in the assay on HOP-62 NSCLC, 90.7%; in the assay with NCI-H460 lung it was 79%; in the assay on HOP-92 NSCLC it was 93%; in the assay on NCI-H522 lung, 78.8%. In addition, the growth in the assay with A549/ATCC NSCLC is 78.8%; in the assay on 786-0 renal, 92%; with DU-145 prostate it was 85.7%; in the assay on K-562 leukemia, 88.6%; in the assay with MALME-3M melanoma, 103%; with MDA-MB-231 breast, 98.2%. Also, the growth was 82.7% in the assay on RXF 393 renal; 82.3% in the assay with SF-268 CNS; 105% in the assay on SF-295 CNS; 90.3% in the assay on SF-539 CNS; 93.8% with UACC-257 melanoma; 94% in the assay on M14 melanoma.
As to `CC1Cc2ccccc2N1NC(=O)c1ccc(Cl)c(S(N)(=O)=O)c1` (configuration not stated), the growth was 97.8% in the assay on NCI-H226 lung; 95.2% in the assay with NCI-H322M lung; 95.8% with HOP-62 NSCLC; 111% with NCI-H460 lung; 44.9% in the assay on HOP-92 NSCLC; 88% with NCI-H522 lung. Besides, the growth was 107% with A549/ATCC NSCLC; 96.6% with 786-0 renal; 108% with COLO 205 colon; 108% in the assay with DU-145 prostate; 103% with K-562 leukemia; 94.2% in the assay with MALME-3M melanoma. Besides, the growth in the assay on MDA-MB-231 breast was 104%; with RXF 393 renal, 108%; in the assay with SF-268 CNS, 106%; in the assay with SF-295 CNS, 101%; in the assay on SF-539 CNS, 105%; in the assay on UACC-257 melanoma, 102%. Moreover, the growth in the assay on M14 melanoma is 98.2%.
